Results from the supplement of paper PMC10849652.
Targets with a hit are over-represented here; the source holds about 7,900 in all. About 0.6% of all pairs of compound and target were hits.

Key:
Assay in all cases: log2 fold change, soluble protein after heating vs DMSO (PISA); higher = thermal stabilisation; K562 cells, 10 uM, 30 min; active = over 0.2 and 3.5 SD of the protein, either way, in both replicates (recomputed)
IRAK-1-4 Inhibitor I = compound: C1COCCN1CCN2C3=CC=CC=C3N=C2NC(=O)C4=CC(=CC=C4)[N+](=O)[O-] [IRAK-1-4 Inhibitor I]
Outline: (§1)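 Soluble protein was quantified by TMTpro 16plex LC-MS/MS after channel sums were equalised. It was obtained as the supernatant after 21,000xg for 90 min from pooled aliquots of K562 cells (2×10^6 cells/mL, 10 μM compound, 30 min) heated for 3 min across 48°C-58°C and extracted in PBS with 0.5% NP-40 at 4°C. Thermal stability values are relative to control samples and come from duplicates. They are given as log2 fold changes.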

ibrutinib = compound: C=CC(=O)N1CCC[C@@H](n2nc(-c3ccc(Oc4ccccc4)cc3)c3c(N)ncnc32)C1 [ibrutinib]
Outline: as §1

[1] = compound: CC(=O)c1cnc2ccc(-c3cc(Cl)c(O)c(Cl)c3)nc2c1N[C@H]1CC[C@H](CN(C)C)CC1
Outline: as §1

ralimetinib = compound: CC(C)(C)Cn1c(N)nc2ccc(-c3[nH]c(C(C)(C)C)nc3-c3ccc(F)cc3)nc21 [ralimetinib]
Outline: as §1

[2] = compound: CC(C)(O)CC(=O)NCCn1ccc2ncnc(Nc3ccc(Oc4cccc(C(F)(F)F)c4)c(Cl)c3)c21
Outline: as §1

[3] = compound: CC(C)C1=C2N=C(C=C(N2N=C1)NCC3=CC=CC=C3)NCCCCCCN
Outline: as §1

[4] = compound: CC(C)C[C@@H](C=O)NC(=O)[C@H](CC(C)C)NC(=O)[C@H](CC(C)C)NC(=O)OCc1ccccc1
Outline: as §1

pinometostat = compound: CC(C)N(C[C@H]1O[C@@H](n2cnc3c(N)ncnc32)[C@H](O)[C@@H]1O)[C@H]1C[C@@H](CCc2nc3cc(C(C)(C)C)ccc3[nH]2)C1 [pinometostat]
Outline: as §1

[5] = compound: CC1=C(C(CC(=O)N1)C2=CC=C(C=C2)C(F)(F)F)C(=O)NC3=C(C=C4C(=C3)C=NN4)F
Outline: as §1

[6] = compound: CC1=C(C2=C(C=C1)C(=O)C3=CC=CC=C3N2CCCN)C
Outline: as §1

[7] = compound: CC1=C(C=C(C=C1)NC(=O)C2=CC(=CC=C2)C(C)(C)C#N)NC3=CC4=C(C=C3)N=CN(C4=O)C
Outline: as §1

[8] = compound: CC1=C(C=C(C=C1)NC(=O)C2=CC(=CC=C2)N(C)C)NC(=O)C3=CC=C(C=C3)O
Outline: as §1

[9] = compound: CC1=CC=C(C=C1)SC2=C3C=C(SC3=CN=C2)C(=O)N
Outline: as §1

[10] = compound: CC1=NC(=CC=C1)C2=C(N=C(N2)C(C)(C)C)C3=CC4=NC=CN=C4C=C3
Outline: as §1

Nexturastat A = compound: CCCCN(Cc1ccc(C(=O)NO)cc1)C(=O)Nc1ccccc1 [Nexturastat A]
Outline: as §1

vemurafenib = compound: CCCS(=O)(=O)Nc1ccc(F)c(C(=O)c2c[nH]c3ncc(-c4ccc(Cl)cc4)cc23)c1F [vemurafenib]
Outline: as §1

[11] = compound: CCCS(=O)(=O)Nc1ccc(F)c(C(=O)c2c[nH]c3ncc(Cl)cc23)c1F
Outline: as §1

[12] = compound: CCCc1cc(C)[nH]c(=O)c1CNC(=O)c1cc(-c2ccnc(N3CCN(C)CC3)c2)cc2c1cnn2C(C)C
Outline: as §1

givinostat = compound: CCN(CC)Cc1ccc2cc(COC(=O)Nc3ccc(C(=O)NO)cc3)ccc2c1 [givinostat]
Outline: as §1

barasertib = compound: CCN(CCCOc1ccc2c(Nc3cc(CC(=O)Nc4cccc(F)c4)[nH]n3)ncnc2c1)CCOP(=O)(O)O [barasertib]
Outline: as §1

Measured: log2 fold change

VPS11 (UniProt Q9H270)
Sequence of UniProt Q9H270 (Q9H270 whole entry, looked up): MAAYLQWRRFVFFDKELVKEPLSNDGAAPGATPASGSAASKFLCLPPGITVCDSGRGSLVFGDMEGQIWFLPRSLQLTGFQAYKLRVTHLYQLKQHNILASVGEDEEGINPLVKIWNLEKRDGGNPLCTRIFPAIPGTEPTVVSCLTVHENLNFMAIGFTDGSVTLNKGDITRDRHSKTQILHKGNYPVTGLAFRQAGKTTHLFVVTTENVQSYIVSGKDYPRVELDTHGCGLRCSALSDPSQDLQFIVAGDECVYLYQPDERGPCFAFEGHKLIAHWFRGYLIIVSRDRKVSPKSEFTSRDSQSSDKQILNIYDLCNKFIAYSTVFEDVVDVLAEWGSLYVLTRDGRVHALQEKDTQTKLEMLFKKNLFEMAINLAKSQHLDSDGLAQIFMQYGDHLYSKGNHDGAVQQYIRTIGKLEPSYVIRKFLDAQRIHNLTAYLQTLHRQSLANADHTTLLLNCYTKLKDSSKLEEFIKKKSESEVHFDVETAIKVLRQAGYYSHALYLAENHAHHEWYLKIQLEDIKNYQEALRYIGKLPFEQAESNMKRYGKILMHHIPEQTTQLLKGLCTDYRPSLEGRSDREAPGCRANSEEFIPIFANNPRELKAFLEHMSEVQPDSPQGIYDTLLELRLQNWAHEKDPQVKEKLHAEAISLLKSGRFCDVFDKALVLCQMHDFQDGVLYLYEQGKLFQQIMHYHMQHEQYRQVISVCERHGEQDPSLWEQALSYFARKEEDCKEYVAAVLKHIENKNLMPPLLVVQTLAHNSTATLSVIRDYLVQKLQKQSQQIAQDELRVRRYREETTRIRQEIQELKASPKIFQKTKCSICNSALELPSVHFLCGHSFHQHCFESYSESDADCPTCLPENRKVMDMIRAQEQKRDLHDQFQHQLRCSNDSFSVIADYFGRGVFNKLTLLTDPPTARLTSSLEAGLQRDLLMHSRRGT
active: [3] -0.375
inactive: IRAK-1-4 Inhibitor I 0.115 | ibrutinib -0.038 | [1] -0.032 | ralimetinib 0.038 | [2] -0.069 | [4] 0.062 | pinometostat 0.011 | [5] 0.016 | [6] 0.031 | [7] 0.016 | [8] -0.003 | [9] 0.002 | [10] 0.076 | Nexturastat A 0.107 | vemurafenib 0.016 | [11] 0.073 | [12] 0.031 | givinostat -0.058 | barasertib 0.017

XRCC6 (UniProt P12956)
inactive: IRAK-1-4 Inhibitor I -0.046 | ibrutinib -0.057 | [1] -0.12 | ralimetinib -0.004 | [2] -0.124 | [3] -0.195 | [4] 0.074 | pinometostat -0.01 | [5] -0.001 | [6] -0.008 | [7] 0.046 | [8] -0.051 | [9] 0.022 | [10] 0.033 | Nexturastat A -0.023 | vemurafenib 0.059 | [11] 0.138 | [12] 0.025 | givinostat 0.116 | barasertib 0.086

TYW1 (UniProt Q9NV66)
Sequence of UniProt Q9NV66 (Q9NV66 whole entry, looked up): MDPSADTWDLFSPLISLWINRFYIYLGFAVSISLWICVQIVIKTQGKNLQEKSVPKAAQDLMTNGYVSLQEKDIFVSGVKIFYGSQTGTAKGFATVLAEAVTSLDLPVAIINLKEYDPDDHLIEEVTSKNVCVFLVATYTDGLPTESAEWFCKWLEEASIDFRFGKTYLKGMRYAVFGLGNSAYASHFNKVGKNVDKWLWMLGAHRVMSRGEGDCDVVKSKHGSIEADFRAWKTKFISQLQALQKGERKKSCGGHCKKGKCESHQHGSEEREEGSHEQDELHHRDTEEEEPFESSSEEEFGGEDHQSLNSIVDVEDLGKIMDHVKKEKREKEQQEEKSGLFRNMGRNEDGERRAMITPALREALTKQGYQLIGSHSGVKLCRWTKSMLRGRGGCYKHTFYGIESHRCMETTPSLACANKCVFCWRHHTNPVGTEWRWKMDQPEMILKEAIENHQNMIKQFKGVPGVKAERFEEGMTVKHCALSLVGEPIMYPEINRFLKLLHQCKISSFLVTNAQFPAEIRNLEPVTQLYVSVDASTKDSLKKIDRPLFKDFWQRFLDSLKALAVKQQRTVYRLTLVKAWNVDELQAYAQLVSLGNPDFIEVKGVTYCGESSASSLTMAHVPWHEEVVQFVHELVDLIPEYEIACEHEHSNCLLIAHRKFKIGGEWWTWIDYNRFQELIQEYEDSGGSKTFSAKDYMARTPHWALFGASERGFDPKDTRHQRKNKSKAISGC
inactive: IRAK-1-4 Inhibitor I -0.031 | ibrutinib -0.043 | [1] -0.096 | ralimetinib 0.044 | [2] 0 | [3] 0.03 | [4] -0.056 | pinometostat 0.005 | [5] -0.074 | [6] 0.051 | [7] 0.027 | [8] -0.017 | [9] 0.023 | [10] 0.074 | Nexturastat A -0.08 | vemurafenib 0.025 | [11] 0.084 | [12] 0.069 | givinostat -0.025 | barasertib 0.045

TMEM87B (UniProt Q96K49)
Sequence of UniProt Q96K49 (Q96K49 whole entry, looked up): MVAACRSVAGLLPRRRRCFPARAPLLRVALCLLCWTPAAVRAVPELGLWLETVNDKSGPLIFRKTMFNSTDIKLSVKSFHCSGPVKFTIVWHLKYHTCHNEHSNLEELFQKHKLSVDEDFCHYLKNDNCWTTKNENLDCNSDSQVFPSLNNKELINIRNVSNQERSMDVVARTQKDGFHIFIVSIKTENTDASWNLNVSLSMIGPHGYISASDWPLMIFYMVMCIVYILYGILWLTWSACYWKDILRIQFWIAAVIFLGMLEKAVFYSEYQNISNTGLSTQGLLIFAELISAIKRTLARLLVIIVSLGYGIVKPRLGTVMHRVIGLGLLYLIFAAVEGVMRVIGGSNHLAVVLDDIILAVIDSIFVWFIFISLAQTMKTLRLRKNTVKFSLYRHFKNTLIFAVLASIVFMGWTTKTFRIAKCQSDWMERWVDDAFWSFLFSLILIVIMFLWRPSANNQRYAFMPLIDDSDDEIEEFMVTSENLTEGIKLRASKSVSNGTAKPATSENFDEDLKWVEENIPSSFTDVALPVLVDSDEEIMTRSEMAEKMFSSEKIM
active: [3] -0.39
inactive: IRAK-1-4 Inhibitor I 0.139 | ibrutinib -0.084 | [1] -0.046 | ralimetinib -0.086 | [2] -0.204 | [4] -0.007 | pinometostat 0.065 | [5] 0.057 | [6] 0.029 | [7] -0.018 | [8] -0.013 | [9] 0.112 | [10] -0.008 | Nexturastat A -0.059 | vemurafenib -0.048 | [11] -0.028 | [12] 0.008 | givinostat -0.063 | barasertib 0.048

TRMT61A (UniProt Q96FX7)
inactive: IRAK-1-4 Inhibitor I 0.07 | ibrutinib 0.14 | [1] -0.002 | ralimetinib 0.06 | [2] 0.109 | [3] -0.099 | [4] 0.086 | pinometostat 0.188 | [5] -0.034 | [6] -0.401 | [7] 0 | [8] 0.056 | [9] -0.013 | [10] -0.083 | Nexturastat A 0.204 | vemurafenib -0.119 | [11] -0.009 | [12] 0.114 | givinostat 0.038 | barasertib -0.091

TMEM63B (UniProt Q5T3F8)
Sequence of UniProt Q5T3F8 (Q5T3F8 whole entry, looked up): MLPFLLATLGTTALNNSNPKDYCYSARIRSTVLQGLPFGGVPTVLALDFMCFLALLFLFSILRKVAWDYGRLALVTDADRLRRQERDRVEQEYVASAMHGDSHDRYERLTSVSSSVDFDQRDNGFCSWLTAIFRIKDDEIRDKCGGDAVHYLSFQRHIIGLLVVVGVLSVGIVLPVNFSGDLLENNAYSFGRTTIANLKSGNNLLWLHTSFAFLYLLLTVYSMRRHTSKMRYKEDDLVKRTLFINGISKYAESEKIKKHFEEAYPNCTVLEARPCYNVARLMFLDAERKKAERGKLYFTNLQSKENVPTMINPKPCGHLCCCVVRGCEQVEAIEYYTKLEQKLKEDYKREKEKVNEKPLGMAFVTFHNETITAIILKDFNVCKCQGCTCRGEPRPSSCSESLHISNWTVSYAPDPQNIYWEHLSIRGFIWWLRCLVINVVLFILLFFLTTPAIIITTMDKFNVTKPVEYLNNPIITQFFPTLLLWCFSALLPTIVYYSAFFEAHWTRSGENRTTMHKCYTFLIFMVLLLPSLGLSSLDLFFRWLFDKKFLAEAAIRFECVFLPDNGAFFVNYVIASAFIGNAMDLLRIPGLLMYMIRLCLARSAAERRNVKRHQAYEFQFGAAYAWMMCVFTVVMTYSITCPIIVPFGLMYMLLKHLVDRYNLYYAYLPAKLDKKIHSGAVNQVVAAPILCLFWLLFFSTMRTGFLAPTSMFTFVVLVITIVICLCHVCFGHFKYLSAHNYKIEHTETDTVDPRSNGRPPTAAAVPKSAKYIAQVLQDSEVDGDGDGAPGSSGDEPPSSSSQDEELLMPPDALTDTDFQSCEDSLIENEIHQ
inactive: IRAK-1-4 Inhibitor I -0.01 | ibrutinib -0.055 | [1] -0.002 | ralimetinib -0.034 | [2] 0.011 | [3] -0.157 | [4] -0.01 | pinometostat 0.041 | [5] 0.027 | [6] 0.054 | [7] 0.095 | [8] 0.014 | [9] 0.006 | [10] 0.004 | Nexturastat A 0.051 | vemurafenib 0.009 | [11] -0.011 | [12] -0.044 | givinostat 0.014 | barasertib -0.038

UBA1 (UniProt P22314)
Sequence of UniProt P22314 (P22314 whole entry, looked up): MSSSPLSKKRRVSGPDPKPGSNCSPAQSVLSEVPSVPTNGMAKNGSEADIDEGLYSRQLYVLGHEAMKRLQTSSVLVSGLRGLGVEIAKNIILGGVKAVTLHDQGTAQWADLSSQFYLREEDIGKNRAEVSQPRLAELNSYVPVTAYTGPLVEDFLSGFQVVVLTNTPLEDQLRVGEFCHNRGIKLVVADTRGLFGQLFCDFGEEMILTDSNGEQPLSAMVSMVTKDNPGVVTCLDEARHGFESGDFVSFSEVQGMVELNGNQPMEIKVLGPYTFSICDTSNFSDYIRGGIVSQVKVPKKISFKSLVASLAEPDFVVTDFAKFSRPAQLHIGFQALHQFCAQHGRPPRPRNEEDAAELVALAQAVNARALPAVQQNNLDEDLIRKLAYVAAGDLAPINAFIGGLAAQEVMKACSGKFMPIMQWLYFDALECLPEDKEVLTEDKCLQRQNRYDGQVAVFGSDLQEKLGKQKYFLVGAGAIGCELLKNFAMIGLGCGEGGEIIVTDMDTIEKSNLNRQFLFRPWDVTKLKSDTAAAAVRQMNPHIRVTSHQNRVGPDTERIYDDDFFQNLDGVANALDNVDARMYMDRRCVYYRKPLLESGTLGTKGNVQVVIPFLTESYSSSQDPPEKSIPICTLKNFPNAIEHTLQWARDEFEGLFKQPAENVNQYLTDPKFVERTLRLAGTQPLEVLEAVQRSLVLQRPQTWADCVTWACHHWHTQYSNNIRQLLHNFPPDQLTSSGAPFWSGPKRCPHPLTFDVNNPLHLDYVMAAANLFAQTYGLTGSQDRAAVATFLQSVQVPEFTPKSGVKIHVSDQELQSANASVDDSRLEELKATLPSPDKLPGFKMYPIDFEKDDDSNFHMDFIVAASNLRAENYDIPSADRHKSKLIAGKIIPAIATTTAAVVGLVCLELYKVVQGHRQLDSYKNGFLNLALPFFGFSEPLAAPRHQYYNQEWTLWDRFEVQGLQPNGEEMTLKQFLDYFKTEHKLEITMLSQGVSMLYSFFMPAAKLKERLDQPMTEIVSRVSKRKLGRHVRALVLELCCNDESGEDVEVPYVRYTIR
active: [3] -0.363
inactive: IRAK-1-4 Inhibitor I -0.145 | ibrutinib -0.058 | [1] -0.047 | ralimetinib 0.068 | [2] -0.15 | [4] -0.055 | pinometostat 0.019 | [5] 0.023 | [6] 0.336 | [7] 0.039 | [8] -0.054 | [9] 0.048 | [10] 0.006 | Nexturastat A -0.066 | vemurafenib 0.084 | [11] 0.089 | [12] 0.058 | givinostat 0.074 | barasertib 0.138

TPP1 (UniProt O14773)
inactive: IRAK-1-4 Inhibitor I -0.007 | ibrutinib -0.01 | [1] -0.006 | ralimetinib -0.025 | [2] 0.059 | [4] 0.043 | pinometostat -0.052 | [5] 0.025 | [6] -0.009 | [7] 0.006 | [8] 0.037 | [9] 0.02 | [10] 0.03 | Nexturastat A -0.007 | vemurafenib -0.006 | [11] -0.021 | [12] 0 | givinostat -0.015 | barasertib -0.018
active: [3] -0.492

UFM1 (UniProt P61960)
Sequence of UniProt P61960 (P61960 whole entry, looked up): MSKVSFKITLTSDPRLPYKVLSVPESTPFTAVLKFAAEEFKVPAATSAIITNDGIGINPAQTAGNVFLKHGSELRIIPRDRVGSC
inactive: IRAK-1-4 Inhibitor I 0.219 | ibrutinib 0.026 | [1] 0.003 | ralimetinib 0 | [2] -0.117 | [3] 0.06 | [4] 0.055 | pinometostat 0.013 | [5] -0.057 | [6] 0.133 | [7] 0.031 | [8] -0.046 | [9] 0.06 | [10] 0.183 | Nexturastat A -0.04 | vemurafenib 0.07 | [11] 0.041 | [12] -0.083 | givinostat 0.087 | barasertib -0.014

TMEM268 isoform 3 (UniProt Q5VZI3)
inactive: ibrutinib 0.036 | [1] -0.042 | ralimetinib -0.056 | [2] -0.334 | [3] -0.095 | [4] -0.016 | [5] -0.033 | [6] 0.014 | [7] 0.056 | [8] 0.024 | [9] -0.178 | Nexturastat A 0.124 | [11] 0.083 | [12] 0.18 | givinostat 0.11 | barasertib -0.461

UBE2J2 isoform 3 (UniProt Q8N2K1)
Sequence of UniProt Q8N2K1 (Q8N2K1 whole entry, looked up): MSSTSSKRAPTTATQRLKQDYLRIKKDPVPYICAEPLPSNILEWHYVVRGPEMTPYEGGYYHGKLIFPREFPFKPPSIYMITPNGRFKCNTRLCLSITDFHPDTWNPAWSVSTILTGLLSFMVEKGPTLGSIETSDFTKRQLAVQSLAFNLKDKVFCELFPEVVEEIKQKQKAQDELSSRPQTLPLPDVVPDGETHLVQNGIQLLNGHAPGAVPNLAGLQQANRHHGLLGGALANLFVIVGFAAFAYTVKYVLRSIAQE
inactive: ibrutinib 0.086 | [1] -0.017 | [2] -0.019 | [3] -0.185 | [6] 0.02 | [7] -0.085 | [9] 0.024 | Nexturastat A 0.028 | vemurafenib 0.214 | [11] -0.027 | givinostat 0.009 | barasertib 0.006

VDAC1 (UniProt P21796)
inactive: IRAK-1-4 Inhibitor I 0.07 | [1] 0.02 | ralimetinib -0.035 | [2] 0.021 | [3] 0.058 | [4] -0.039 | pinometostat -0.032 | [5] -0.009 | [6] -0.016 | [7] -0.025 | [8] 0.02 | [9] 0.025 | [10] 0.012 | Nexturastat A -0.028 | vemurafenib 0.015 | [11] 0.018 | [12] -0.005 | givinostat -0.001 | barasertib -0.017

UTP20 (UniProt O75691)
inactive: [2] -0.172 | [3] 0.081 | [6] 0 | [9] 0.037 | [11] -0.086 | givinostat 0.463
active: Nexturastat A 0.755

WARS1 (UniProt G3V5U1)
inactive: IRAK-1-4 Inhibitor I 0.01 | ibrutinib -0.158 | [2] 0.156 | pinometostat 0.031 | [7] -0.795 | [10] -0.638 | Nexturastat A 0.136 | [12] -0.118 | barasertib -0.007

UBXN8 (UniProt O00124)
inactive: ibrutinib 0.077 | [1] 0.039 | ralimetinib 0.211 | [2] 0.138 | [4] -0.227 | [6] 0.259 | [7] -0.029 | [8] 0.169 | [9] 0.023 | Nexturastat A 0.334 | vemurafenib 0.089 | [11] -0.024 | barasertib -0.218

TUT4 (UniProt Q5TAX3)
inactive: IRAK-1-4 Inhibitor I 0.078 | ibrutinib -0.029 | ralimetinib 0.07 | [2] 0 | [3] -0.219 | [4] 0.086 | pinometostat 0.059 | [5] 0.158 | [6] 0.104 | [7] -0.124 | [8] -0.106 | [9] -0.081 | [10] -0.121 | Nexturastat A 0.449 | vemurafenib -0.129 | [11] -0.008 | [12] -0.124 | givinostat 0.069 | barasertib 0.027

UBE2D1 (UniProt P51668)
inactive: ibrutinib 0.007 | [1] 0.005 | ralimetinib 0.003 | [3] -0.203 | [4] -0.058 | [5] 0.028 | [6] 0.117 | [7] -0.08 | [8] 0.029 | [9] 0.021 | vemurafenib 0.156 | [11] 0.097 | [12] -0.004 | givinostat -0.035 | barasertib 0.047

TOM1L2 (UniProt Q6ZVM7)
Sequence of UniProt Q6ZVM7 (Q6ZVM7 whole entry, looked up): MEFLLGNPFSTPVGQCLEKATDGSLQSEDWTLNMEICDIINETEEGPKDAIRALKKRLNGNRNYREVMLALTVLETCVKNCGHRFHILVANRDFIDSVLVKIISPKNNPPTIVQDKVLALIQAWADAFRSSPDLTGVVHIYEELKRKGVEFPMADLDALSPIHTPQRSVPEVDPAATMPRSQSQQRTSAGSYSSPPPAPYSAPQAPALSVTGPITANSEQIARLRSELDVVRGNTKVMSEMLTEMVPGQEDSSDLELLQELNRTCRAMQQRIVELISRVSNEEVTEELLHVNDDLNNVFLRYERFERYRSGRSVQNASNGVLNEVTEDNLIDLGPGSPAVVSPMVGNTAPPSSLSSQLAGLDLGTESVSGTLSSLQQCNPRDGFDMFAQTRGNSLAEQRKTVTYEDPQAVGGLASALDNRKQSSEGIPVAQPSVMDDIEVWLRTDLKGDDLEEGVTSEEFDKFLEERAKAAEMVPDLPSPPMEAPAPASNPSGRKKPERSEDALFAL
inactive: IRAK-1-4 Inhibitor I -0.049 | [1] -0.031 | [2] -0.089 | [3] 0.049 | pinometostat 0.036 | [5] -0.012 | [7] -0.038 | [10] -0.132 | Nexturastat A -0.046 | vemurafenib -0.008 | givinostat 0.025

XAB2 (UniProt Q9HCS7)
inactive: IRAK-1-4 Inhibitor I -0.036 | ralimetinib 0.14 | [2] -0.138 | [4] -0.041 | pinometostat 0.181 | [8] -0.027 | [10] -0.034 | Nexturastat A 0.469 | [12] 0.168
